# Assay results taken from publication PMC4336329 (PLoS ONE, 2015).
# Screen size: about 310,000 compounds; about 14,000 (4.5%) showed an effect of 50% or more. Effects have a minus sign here. This is one part of a sample in which strong results are shown more often than they occur.
# Biological target: human ether-à-go-go-related gene (hERG) potassium channel (human, UniProt Q12809)
# Test: primary screen, population patch clamp on CHO cells stably expressing hERG; higher = less effect of the substance
# 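Note: peak tail current of the secondary pulse compared with the same well before compound.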
# human ether-à-go-go-related gene (hERG) potassium channel, sequence (Q12809 whole entry, looked up): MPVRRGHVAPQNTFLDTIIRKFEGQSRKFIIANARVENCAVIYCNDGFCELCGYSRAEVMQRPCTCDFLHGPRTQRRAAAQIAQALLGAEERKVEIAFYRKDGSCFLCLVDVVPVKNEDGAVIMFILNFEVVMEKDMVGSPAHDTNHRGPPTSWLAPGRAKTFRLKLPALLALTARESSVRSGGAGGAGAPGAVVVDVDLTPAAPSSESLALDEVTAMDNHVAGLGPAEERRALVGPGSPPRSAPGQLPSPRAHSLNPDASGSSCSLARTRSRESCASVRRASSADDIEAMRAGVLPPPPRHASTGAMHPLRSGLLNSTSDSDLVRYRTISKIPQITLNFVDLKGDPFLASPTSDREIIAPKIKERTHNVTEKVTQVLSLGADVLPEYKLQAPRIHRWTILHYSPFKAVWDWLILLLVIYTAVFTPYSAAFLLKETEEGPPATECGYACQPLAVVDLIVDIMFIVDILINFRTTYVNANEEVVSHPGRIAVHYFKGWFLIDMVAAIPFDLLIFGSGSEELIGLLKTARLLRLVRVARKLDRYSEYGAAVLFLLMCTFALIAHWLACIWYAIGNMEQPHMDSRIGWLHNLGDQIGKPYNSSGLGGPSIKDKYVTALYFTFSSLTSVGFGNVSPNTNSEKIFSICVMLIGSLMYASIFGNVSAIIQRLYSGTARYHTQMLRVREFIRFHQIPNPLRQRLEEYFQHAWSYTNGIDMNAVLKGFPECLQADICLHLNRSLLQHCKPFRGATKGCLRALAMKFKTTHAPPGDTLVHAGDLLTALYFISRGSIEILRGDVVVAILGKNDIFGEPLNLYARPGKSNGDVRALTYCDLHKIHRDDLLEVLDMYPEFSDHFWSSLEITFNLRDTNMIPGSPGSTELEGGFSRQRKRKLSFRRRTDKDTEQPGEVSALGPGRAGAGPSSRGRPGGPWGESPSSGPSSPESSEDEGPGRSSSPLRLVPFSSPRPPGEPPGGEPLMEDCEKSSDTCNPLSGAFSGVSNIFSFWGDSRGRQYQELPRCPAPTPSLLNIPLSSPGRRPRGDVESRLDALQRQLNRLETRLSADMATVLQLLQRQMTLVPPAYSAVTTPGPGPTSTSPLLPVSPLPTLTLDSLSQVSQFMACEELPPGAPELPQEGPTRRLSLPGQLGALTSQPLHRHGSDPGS
row,Compound,"hERG current change (%, negative = inhibition) at 10uM"
1,CCOc1ccc(/C=N/NC(=O)c2cc(-c3cccn3C)n[nH]2)cc1,5.27%
2,CCOC(=O)C1(Cc2cccc(OC)c2)CCN(Cc2ccccc2OC)CC1,-51.3%
3,Cc1cccc(CN2CCCC(C(=O)c3ccc4c(c3)OCO4)C2)n1 (stereo not shown),-49.2%
4,Cc1cc([N+](=O)[O-])nn1CC(=O)N/N=C/c1ccccc1F,-5.15%
5,Cc1ccc(S(=O)(=O)Oc2ccc(/C=C3\N=C(c4cccc(C)c4)OC3=O)cc2)cc1,1.5%
6,COc1ccc(C(=O)C[n+]2ccccc2C)cc1.[Br-],13.3%
7,Cl.O=C(CN1CCN(C2CCCCC2)CC1)Nc1ccc(Br)cc1,-70%
8,COc1ccc2nc(-c3ccccc3)[nH]c2c1,-1.4%
9,CCOc1ccc(S(=O)(=O)NCCC(=O)NCCc2ccc(C(C)C)cc2)cc1,3.89%
10,CCOC(=O)C1CCCN(c2c(N3CCN(C)CC3)c(=O)c2=O)C1 (stereo not shown),8.41%
11,O=C(N/N=C/c1ccco1)c1cc(-c2cccc3ccccc23)n[nH]1,7.01%
12,CCOc1cc(S(=O)(=O)NC2CC(C)(C)NC(C)(C)C2)ccc1F,-9.91%
13,O=C(CC1SC(=O)N(Cc2ccccc2)C1=O)Nc1nccs1 (stereo not shown),3.22%
14,Cc1cc(Cl)ccc1OCCCC(=O)N/N=C/c1cccc([N+](=O)[O-])c1,22.2%
15,COc1ccc(-n2c(-c3cccc(OC)c3)nc(=S)c3c2CCCC3)cc1,8.47%
16,CC(C(=O)OCC(=O)c1ccc([N+](=O)[O-])cc1)N1C(=O)C2C3CCC(C3)C2C1=O (stereo not shown),-54%
17,O=C(Nc1ccccc1C(=O)O)c1cc(S(=O)(=O)N2CCOCC2)cs1,-66.4%
18,N=c1c2c(-c3ccccc3)c(-c3ccccc3)oc2ncn1CCCN1CCOCC1,-79.2%
19,CC1CCCC(NC(=O)COC(=O)c2ccc(N(C)C)cc2)C1C (stereo not shown),-1.77%
20,COc1cc(C(=O)O)cc(Br)c1OC1CCCC1,20.6%

row,Compound,"hERG current change (%, negative = inhibition) at 10uM"
1,CCc1cc(=O)oc2cc(C)cc(OCC(=O)NCCCN3CCOCC3)c12,-11.1%
2,COc1ccc(-c2[nH]c(-c3ccc(F)cc3)nc2SCC(=O)NCc2ccco2)cc1OC,18.8%
3,COc1ccc(C(=O)N2CCN(Cc3ccc4c(c3)OCO4)CC2)cc1[N+](=O)[O-],-44.6%
4,CN(CC(=O)Nc1ccc(Cl)c(Cl)c1)Cc1nnc(-c2ccc(F)cc2)o1,-63.3%
5,CC(=O)Nc1cc2nc(C)n(Cc3ccccc3[N+](=O)[O-])c2nc1C,17.4%
6,N#Cc1ccccc1NC(=O)CSC1=Nc2ccccc2C2CC=NN12 (stereo not shown),1.95%
7,O=C(CCC1CCCCC1)NNC(=O)NC12CC3CC(CC(C3)C1)C2,13.2%
8,Cc1cccc(OCCn2c(=O)sc3ccccc32)c1,-3.38%
9,COc1ccc(C)cc1S(=O)(=O)N(C)CC(=O)N1CCN(C)CC1,2.65%
10,Cc1nc2ccccc2c2oc(C(=O)N3CCN(C(=O)c4ccco4)CC3)cc12,-46.7%
11,Cl.O=C(CCN1CCc2ccccc2C(c2ccccc2)C1)c1ccc2c(c1)OCCO2 (stereo not shown),-0.525%
12,COc1ccc(OCC(=O)N2CCN(C(=O)COc3ccccc3)CC2)cc1,-47.5%
13,CC(NCc1ccccc1Cl)C(O)c1ccccc1.Cl (stereo not shown),4.31%
14,Cc1cccc(NS(=O)(=O)c2cccc(C(=O)NCc3ccccc3CN3CCOCC3)c2)c1,-26%
15,Cc1cc(NC(=O)CSc2nc3ccccc3n2CC(C)C)no1,19.2%
16,Cc1ccc(C)c(-n2cc(CNCCCn3cccn3)c(-c3ccccc3)n2)c1,-64.9%
17,CCN(CC)C(=O)C1CCCN(C(=O)CCn2nnnc2CN2CCOCC2)C1 (stereo not shown),17.7%
18,O=C(CCc1nnc2ccc(NCCCN3CCCC3=O)nn12)NCc1ccccc1Cl,-1.05%
19,O=C(/C=C/c1ccco1)N1CCN(S(=O)(=O)c2cccs2)CC1,-7.4%
20,CCn1c(SCc2ccc(F)cc2)nnc1C1CCN(S(=O)(=O)c2ccc(OC)cc2)CC1,-64.3%

row,Compound,"hERG current change (%, negative = inhibition) at 10uM"
1,CCn1c(C)c(C(=O)O)c2cc(OC)ccc21,6.41%
2,COc1ccc(C(=O)N2CCN(CCc3ccccc3)CC2)cc1[N+](=O)[O-],-75.6%
3,Cc1cccc(OCCCC(=O)NNC(=O)c2ccc(F)cc2)c1,-7.21%
4,COc1cc(CNC(=O)c2ccc3c(c2)S(=O)(=O)c2ccccc2C3=O)cc(OC)c1,-0.0926%
5,CN(CCNC(=O)C1CC(=O)N(c2ccc(F)c(Cl)c2)C1)Cc1ccccc1 (stereo not shown),-52.5%
6,COc1ccc(CCNC(=O)C2CCN(S(=O)(=O)c3ccc(NC(C)=O)cc3)CC2)cc1OC,9.83%
7,Cc1ccc(S(=O)(=O)N2CCN(C(=O)c3ccco3)CC2)c(C)c1,-7.22%
8,c1ccc(-n2c(-c3ccncc3)nnc2N2CCOCC2)cc1,16.9%
9,O=C(CCS(=O)(=O)c1ccc(Br)s1)NC1CCCC1,6.05%
10,Cc1ccc(CNC(=O)c2ccc(N3CCC4(CC3)CC(c3ccccc3)=NO4)c(NC(=O)c3cccc(C)c3)c2)cc1,-6.37%
11,CCn1c(SCC(=O)NCCc2ccccc2)nc2c(c1=O)SC(C)C2 (stereo not shown),5.03%
12,COc1ccccc1N(CC(=O)NCCSCc1ccc(Cl)cc1)S(C)(=O)=O,-0.283%
13,O=C(NCC1CCCO1)c1ccc2c(=O)n(CCc3ccccc3)c(=O)[nH]c2c1 (stereo not shown),7.98%
14,Cc1c(Cl)c([N+](=O)[O-])nn1CC(=O)N1CCN(Cc2ccccc2)CC1,-71%
15,FC(F)(F)c1cc(-c2ccccc2)nc2ncnn12,7.8%
16,N#Cc1cc[n+](CC(=O)c2ccc(NC(=O)c3ccccc3)cc2)cc1.[Br-],-14.6%
17,COc1cc(-c2nc3ccccn3c2/N=C/c2cccc(F)c2)ccc1O,4.38%
18,COc1ccc(C(NC(=O)/C=C/c2ccco2)c2ccc(OC)cc2)cc1,-13.3%
